Experimental data as given in PubChem BioAssay (NCI).
The panel holds about 83,000 compounds, 20% with a hit somewhere; the sample as a whole holds those more often.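 Negative percent growth values reflect cell death: -40 means 40% of the cells present at the start died, and -100 means all died.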 A number with no mark means an inactive call. The source made the active and inactive calls. Rule for the calls: active = growth percent below 10; inactive = the rest.

What was measured:
Assay in all cases: NCI-60 one-dose screen, 48 h (100 = growth as untreated, 0 = no growth, -100 = all killed)
[1] = tested on: EKVX NSCLC; settings: 10 µM unless noted
[2] = tested on: SN12C renal; settings: 10 µM unless noted
[3] = tested on: UO-31 renal; settings: 10 µM unless noted
[4] = tested on: TK-10 renal; settings: 10 µM unless noted
[5] = tested on: ACHN renal; settings: 10 µM unless noted
[6] = tested on: CAKI-1 renal; settings: 10 µM
[7] = tested on: A498 renal; settings: 10 µM unless noted
[8] = tested on: CCRF-CEM leukemia; settings: 10 µM unless noted
[9] = tested on: MOLT-4 leukemia; settings: 10 µM unless noted
[10] = tested on: SR leukemia; settings: 10 µM unless noted
[11] = tested on: RPMI-8226 leukemia; settings: 10 µM unless noted
[12] = tested on: OVCAR-8 ovarian; settings: 10 µM unless noted
[13] = tested on: OVCAR-5 ovarian; settings: 10 µM unless noted
[14] = tested on: OVCAR-4 ovarian; settings: 10 µM unless noted
[15] = tested on: SK-OV-3 ovarian; settings: 10 µM unless noted
[16] = tested on: IGROV1 ovarian; settings: 10 µM unless noted
[17] = tested on: HS 578T breast; settings: 10 µM unless noted
[18] = tested on: NCI/ADR-RES ovarian; settings: 10 µM unless noted
[19] = tested on: SK-MEL-2 melanoma; settings: 10 µM unless noted
[20] = tested on: OVCAR-3 ovarian; settings: 10 µM unless noted

SMILES | growth [1] | growth [2] | growth [3] | growth [4] | growth [5] | growth [6] | growth [7] | growth [8] | growth [9] | growth [10] | growth [11] | growth [12] | growth [13] | growth [14] | growth [15] | growth [16] | growth [17] | growth [18] | growth [19] | growth [20]
CC(=O)c1sc(Nc2cccc(Nc3nc(C)c(C)s3)c2)nc1C | 68.8% | 55% | 32.2% | 53.6% | 36.5% | 28.1% | 27.7% | 61.2% | 38.3% | 38.5% | 67.9% | 43.4% | 83.5% | 51.5% | 25.8% | 26.4% | 52.7% | 55.6% |  | 
NC(N)=NS(=O)(=O)c1ccc(N=NC2C(=O)NN(c3ccccc3)C2=O)cc1 (stereo unspecified) | 110% | 101% | 82.9% | 106% | 95.9% | 87.7% | 98.2% | 116% | 106% | 109% | 98.8% | 104% | 101% | 104% | 112% | 103% | 89% | 99.9% |  | 
CCN1C(=O)N(CC)C2SC(N/N=C/c3ccc(F)cc3)=NC21 (stereo unspecified) |  | 33.6% | 50.3% | 88.3% | 37.3% | 31.7% | -22.4% (active) | 23.2% | 23.8% | 19.4% | 19.6% | 2.03% (active) | 48.4% | 67.2% | 36.6% | 25.1% | 11.9% | 0.946% (active) | 17.2% | 
CCN1C(=O)N(CC)C2C1NN=C1SC(c3ccccc3)=CC(=O)N12 (stereo unspecified) | 45.6% | 36.7% | 43.3% | 62.8% | 45.2% | 37.5% | -7.16% (active) | 13.2% | 18.2% | 16.2% | 4.35% (active) | 18.2% | 29.1% | 72.5% | 42.2% | 41.4% | 3.22% (active) | 19.2% |  | 
CNC(=O)c1cc(Oc2ccc3nc(NC(=O)c4cc(C)cc(C)c4)sc3c2)ccn1 | 82% | 90.3% | 78.8% | 78.5% | 93.4% | 79% | 59.7% | 57.3% | 58.3% | 30.9% | 51.9% | 91.1% | 104% | 77% | 97.4% | 88.7% | 85.8% | 76% |  | 
COc1cc2oc(-c3cccc(NC(=O)c4cc(NC(=O)[C@H](C)N)ccc4Cl)c3)cc(=O)c2c(OC)c1OC | 90.7% | 90.9% | 72.3% | 99.8% | 91.3% | 85.3% | 71.8% | 71.7% | 76.3% | 73.1% | 67.2% | 69% | 106% | 85.9% | 120% | 96.7% | 99.9% | 88.6% |  | 
Cc1cc(-c2ccc3nc(N)sc3c2)nc2ccc3[nH]ncc3c12 |  | 32% | 51.4% | 50.1% | 40.7% | 20.3% | -9.07% (active) | 27.1% | 33.2% | 13.7% | 39.6% | 41.2% | 57.6% | 61.6% | 31.5% | 33.6% | 6.21% (active) | 13.6% | -3.92% (active) | 
CC1OC(O[C@@H]2C(O)C(CO)OC(O[C@H]3COC(O[C@H]4CC[C@]5(C)[C@H]6CC[C@]78OC[C@@]9(CC[C@](C)(C=O)C[C@H]97)[C@H](O)C[C@@]8(C)[C@]6(C)CC[C@H]5C4(C)C)[C@@H](OC4OC(CO)[C@@H](O)[C@@H](O)[C@@H]4O)[C@@H]3O)[C@H]2OC2OC[C@@H](O)[C@@H](O)[C@@H]2O)[C@@H](O)[C@@H](O)[C@H]1O (stereo partly specified) | 22.2% |  | -93.6% (active) | 29.5% | -82.2% (active) | -80.7% (active) | -89.3% (active) | 4.93% (active) | -36% (active) | -18.3% (active) | 32.9% |  | -78.7% (active) | -50.9% (active) | -93.9% (active) | 43.8% | -36.9% (active) | 46.1% | -35.2% (active) | 79.4%
CS(=O)(=O)c1nccc(-c2c(-c3ccc(F)c(OCCc4ccc(F)cc4)c3)nc3sccn23)n1 | -66.3% (active) | 62.4% | -51.8% (active) | 84.8% | 45.2% | 44.7% | 29.1% | 56.4% | 14.4% | 0.201% (active) | -43.2% (active) | 69.8% | 93.2% | 51.2% | 84.5% | -64.9% (active) | 35.5% | 81.3% |  | 
CCN1C(=O)N(CC)C2SC(N/N=C/c3ccccc3F)=NC21 (stereo unspecified) |  | 34.6% | 50.2% | 87.7% | 34.4% | 31.3% |  | 20% | 15.5% | 18.7% | 20.3% | 3.86% (active) | 47.5% | 68.4% | 30.4% | 28.3% | 11.9% | 5.59% (active) | 12% | 
C=C1C(=O)O[C@@H]2C[C@@H](C)CCC(=O)[C@](C)(OC(C)=O)C[C@H](OC(=O)/C(C)=C\C)[C@@H]12 | 73.2% |  | 85.4% | 55.4% | 41.9% | 63.1% |  | -17.2% (active) | 50.8% | 4.94% (active) | 32.3% | 66.8% | 114% | 81.2% | 94.8% |  | 101% | 97.2% | 81% | 34.9%
CNC(=O)c1cc(Oc2ccc3nc(NC(=O)c4cccc(C(F)(F)F)c4)sc3c2)ccn1 | 101% | 96% | 99.1% | 116% | 102% | 93.6% | 87.3% | 109% | 107% | 111% | 112% | 106% | 97.7% | 101% | 111% | 107% | 102% | 101% |  | 
O=C1/C(=C/c2ccc([N+](=O)[O-])cc2)SC(=Nc2ccccc2)N1Nc1ccccc1 | 70.9% | 29.5% | 37.1% | 89.1% | 53% | 38.6% | 28.2% | 24% | 3.98% (active) | 0.29% (active) | 42.7% | 50% | 75.8% | 52.9% | 102% | 61.9% | 79.1% | 45.8% |  | 
COc1ccc(NC(=O)[C@H](C)NC(=O)OC(C)(C)C)cc1C(=O)Nc1cccc(-c2cc(=O)c3c(OC)c(OC)c(OC)cc3o2)c1 | 3.7% (active) | 2.23% (active) | 16.8% | -3.36% (active) | 10.3% | 17.4% | -53.3% (active) | 3.69% (active) | 7.83% (active) | 8.47% (active) | -39.4% (active) | -27.5% (active) | 3.94% (active) | 21.3% | -17.8% (active) | 11.5% | -9.5% (active) | 61.4% |  | 
Clc1ccc(-c2csc(Nc3cccc(Nc4csc(-c5ccc(Cl)cc5)n4)c3)n2)cc1 | 61.8% | 63.1% | 51.5% | 98.2% | 54.3% | 51.9% | 67.8% | 94.1% | 60.7% | 96.8% | 86.3% | 87.3% | 77.5% | 76.5% | 79.3% | 50.6% | 73.4% | 79.5% |  | 
CCOC(=O)c1ccc(N/C=C/C(=O)c2ccccc2)cc1 | 103% | 99.7% | 99.1% | 89.8% | 98.5% | 92.7% | 99.9% | 102% | 97% | 87.8% | 100% | 102% | 101% | 105% | 113% | 110% | 113% | 103% |  | 
